Measured values as given in PubChem BioAssay.
Active and inactive are the calls of the source.

How the values were obtained:
[1] = test system: PRMT1 (protein arginine N-methyltransferase 1); assay: small molecules binding arginine methyltransferase PRMT1 – biochemical, small-molecule microarray, 635 nm fluorescence, primary screen (AID 1088); conditions: higher = more signal;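 note: binding of Prmt1 protein to compounds spotted on small-molecule microarray slides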
[2] = growth effects on S. cerevisiae YJM789 – YJM789 clinical isolate, OD600, 24 h, basal, primary screen (AID 1089); conditions: higher = more signal, called active from +8 up or from −8 down;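 note: growth of clinical yeast isolate S. cerevisiae YJM 789 seeded 1000 cells per well; test concentration not given here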
[3] = S. pombe growth modifiers, basal conditions – strain 972, OD600, 24 h, no modulator, primary screen (AID 1090);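 note: basal condition with compound alone and no growth modifier present; test concentration not given here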; conditions: S. pombe 972 growth, higher = more signal, called active from +8 up or from −8 down
[4] = budding yeast growth modifiers under rapamycin – strain BY4716, OD600, 96 h, primary screen (AID 1091); note: test concentration not given here; conditions: S. cerevisiae BY4716 + rapamycin, higher = more signal, called active from +8 up or from −8 down
[5] = biological target: Torsin-1A-interacting protein 2 (Homo sapiens) (UniProt Q8NFQ8); assay: small molecules binding lysate-expressed LULL1 – cell lysate, human LULL1 lysate, 635/667 nm fluorescence, primary screen (AID 1092); conditions: small-molecule microarray, hLULL1 lysate binding, 635 nm fluorescence; higher = more signal;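 note: probe is lysate of COS7 cells overexpressing human LULL1; score merges per-feature 667 nm fluorescence with signal-to-noise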
Sequence of Torsin-1A-interacting protein 2 (Homo sapiens) (Q8NFQ8 whole entry, looked up): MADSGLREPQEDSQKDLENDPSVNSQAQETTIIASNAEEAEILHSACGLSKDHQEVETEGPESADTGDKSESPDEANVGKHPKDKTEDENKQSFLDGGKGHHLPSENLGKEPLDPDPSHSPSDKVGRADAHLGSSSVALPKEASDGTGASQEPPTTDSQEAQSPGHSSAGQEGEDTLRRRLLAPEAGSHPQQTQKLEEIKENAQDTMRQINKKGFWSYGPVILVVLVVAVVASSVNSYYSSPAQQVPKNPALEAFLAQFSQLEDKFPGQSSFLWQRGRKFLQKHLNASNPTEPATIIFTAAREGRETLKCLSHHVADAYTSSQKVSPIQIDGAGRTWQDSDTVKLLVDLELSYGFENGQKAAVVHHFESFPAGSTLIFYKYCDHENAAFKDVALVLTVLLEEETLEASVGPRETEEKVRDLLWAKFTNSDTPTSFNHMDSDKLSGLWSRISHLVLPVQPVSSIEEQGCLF

[6] = optical density change of DRC41 E. coli – strain DRC41, OD650, 24 h, E. coli filamentation project, primary screen (AID 1093);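 note: MC1000 strain lacking acrAB efflux and sulA so SOS filamentation is blocked; test concentration not given here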; conditions: E. coli DRC41 growth, higher = more signal, called active from +8 up or from −8 down
[7] = probe aLefty2 binding to arrayed compounds – biochemical, biotinylated probe, 635/667 nm fluorescence, primary screen (AID 1094); conditions: small-molecule microarray, higher = more signal;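 note: score merges spot fluorescence near 667 nm with spot signal-to-noise ratio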
[8] = test system: Noggin (protein binding on small-molecule microarray); assay: small molecules binding Noggin protein – biochemical, 635/667 nm fluorescence, primary screen (AID 1095); conditions: 635 nm fluorescence, higher = more signal;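 note: score merges 667 nm feature fluorescence with signal to noise over triplicate slides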
[9] = biological target: Neurogenic locus notch homolog protein 3 (Homo sapiens) (UniProt Q9UM47); assay: small molecules binding NOTCH3 protein – biochemical, 635/667 nm fluorescence, primary screen (AID 1096); conditions: small-molecule microarray, 635 nm fluorescence, higher = more signal
Sequence of Neurogenic locus notch homolog protein 3 (Homo sapiens) (Q9UM47 whole entry, looked up): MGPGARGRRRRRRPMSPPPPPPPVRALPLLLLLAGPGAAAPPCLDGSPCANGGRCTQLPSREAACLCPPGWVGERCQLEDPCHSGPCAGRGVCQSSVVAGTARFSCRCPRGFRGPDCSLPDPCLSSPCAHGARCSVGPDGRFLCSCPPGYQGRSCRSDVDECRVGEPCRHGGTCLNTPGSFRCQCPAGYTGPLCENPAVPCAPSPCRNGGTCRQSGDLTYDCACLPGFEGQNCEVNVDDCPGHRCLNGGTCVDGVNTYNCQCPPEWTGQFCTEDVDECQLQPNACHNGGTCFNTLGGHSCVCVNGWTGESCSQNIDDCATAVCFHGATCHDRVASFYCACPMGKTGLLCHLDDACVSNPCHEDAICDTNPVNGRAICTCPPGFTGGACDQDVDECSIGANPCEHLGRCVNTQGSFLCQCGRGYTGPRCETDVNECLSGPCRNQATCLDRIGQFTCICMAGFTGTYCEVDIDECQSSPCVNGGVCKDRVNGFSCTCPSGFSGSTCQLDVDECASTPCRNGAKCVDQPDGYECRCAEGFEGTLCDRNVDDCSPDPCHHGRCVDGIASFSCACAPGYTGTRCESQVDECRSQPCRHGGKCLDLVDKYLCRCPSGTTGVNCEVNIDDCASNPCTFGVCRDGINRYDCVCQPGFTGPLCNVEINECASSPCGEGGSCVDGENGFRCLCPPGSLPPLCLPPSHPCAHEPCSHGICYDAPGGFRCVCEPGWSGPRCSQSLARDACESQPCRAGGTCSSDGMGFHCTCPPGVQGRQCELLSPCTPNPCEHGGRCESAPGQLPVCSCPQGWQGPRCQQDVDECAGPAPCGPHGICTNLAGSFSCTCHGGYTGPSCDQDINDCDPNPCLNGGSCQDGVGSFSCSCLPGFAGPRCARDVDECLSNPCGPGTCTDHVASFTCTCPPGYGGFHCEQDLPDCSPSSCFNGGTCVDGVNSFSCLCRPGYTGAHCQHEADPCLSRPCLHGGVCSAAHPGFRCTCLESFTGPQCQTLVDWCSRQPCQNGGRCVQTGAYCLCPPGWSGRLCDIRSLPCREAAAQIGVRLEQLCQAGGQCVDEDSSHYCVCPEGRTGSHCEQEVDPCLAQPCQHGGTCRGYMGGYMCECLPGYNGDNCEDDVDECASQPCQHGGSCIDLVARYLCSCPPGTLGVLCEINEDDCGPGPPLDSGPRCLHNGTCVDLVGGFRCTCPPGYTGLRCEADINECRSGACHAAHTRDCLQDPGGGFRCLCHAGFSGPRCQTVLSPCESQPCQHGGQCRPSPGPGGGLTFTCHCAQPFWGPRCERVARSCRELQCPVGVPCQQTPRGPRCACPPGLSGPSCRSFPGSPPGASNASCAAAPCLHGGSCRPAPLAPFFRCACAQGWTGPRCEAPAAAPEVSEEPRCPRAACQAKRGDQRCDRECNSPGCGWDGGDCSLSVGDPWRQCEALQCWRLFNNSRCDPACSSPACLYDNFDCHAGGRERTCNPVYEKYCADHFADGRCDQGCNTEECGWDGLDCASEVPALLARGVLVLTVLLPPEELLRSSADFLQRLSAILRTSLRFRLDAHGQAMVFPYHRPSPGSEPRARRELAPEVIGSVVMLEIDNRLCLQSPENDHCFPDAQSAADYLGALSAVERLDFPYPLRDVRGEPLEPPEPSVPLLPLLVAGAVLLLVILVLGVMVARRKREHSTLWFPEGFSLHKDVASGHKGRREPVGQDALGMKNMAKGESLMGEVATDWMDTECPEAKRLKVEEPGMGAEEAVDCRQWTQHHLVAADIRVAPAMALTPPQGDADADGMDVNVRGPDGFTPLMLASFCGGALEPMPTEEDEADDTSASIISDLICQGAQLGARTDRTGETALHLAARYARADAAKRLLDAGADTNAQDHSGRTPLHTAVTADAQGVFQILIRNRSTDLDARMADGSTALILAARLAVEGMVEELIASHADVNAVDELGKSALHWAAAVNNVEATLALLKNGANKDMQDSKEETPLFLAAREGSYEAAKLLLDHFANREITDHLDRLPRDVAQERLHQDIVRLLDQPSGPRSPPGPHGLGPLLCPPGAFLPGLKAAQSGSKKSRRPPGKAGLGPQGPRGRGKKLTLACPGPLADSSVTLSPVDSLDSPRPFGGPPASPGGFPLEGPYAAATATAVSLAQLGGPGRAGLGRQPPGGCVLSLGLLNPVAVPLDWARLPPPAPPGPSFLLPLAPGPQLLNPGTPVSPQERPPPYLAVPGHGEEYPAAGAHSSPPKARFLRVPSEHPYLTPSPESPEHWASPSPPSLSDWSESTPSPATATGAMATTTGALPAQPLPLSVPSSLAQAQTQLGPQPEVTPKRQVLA

[10] = probe aEGFR binding to arrayed compounds – biochemical, biotinylated probe, 635/667 nm fluorescence, primary screen (AID 1097); conditions: small-molecule microarray, higher = more signal;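 note: probe is a biotinylated anti-EGFR antibody binding compounds printed on slides; score combines fluorescence near 667 nm and signal to noise of each spot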

For C=CCNC(=O)[C@@H]1[C@H]2C(=O)O[C@H](c3ccccc3)[C@H](c3ccccc3)N2[C@H](c2ccccc2OCCO)[C@@]12C(=O)Nc1ccc(C#CCCO)cc12, the composite z-score [1] was 1.55, the z-score [2] was 1.31 (inactive) and the z-score [3] was -1.46 (inactive). For the same molecule, the z-score [4] was 3.43 (inactive), the composite z-score [5] was 2.3 and the z-score [6] was -0.372 (inactive). The composite z-score [7] was -0.106, the composite z-score [8] was 1.23 and the composite z-score [9] was 0.686. It also gave a composite z-score [10] of -0.165.

In the case of Cc1cc(C)c(C(O)C2C=CC3C(=O)N(c4ccccc4)C(=O)C3N2Nc2ccccc2F)c(C)c1 (stereo not given), the composite z-score [1] is reported as -0.0446, the z-score [2] is reported as 1.37 (inactive) and the z-score [3] is reported as 1.11 (inactive). The z-score [4] was 1.77 (inactive), the composite z-score [5] was 1.89 and the z-score [6] was -1.31 (inactive). For the same molecule, the composite z-score [7] was 0.0216, the composite z-score [8] was -0.73 and the composite z-score [9] was -0.0072. For the same molecule, the composite z-score [10] was 0.779.

For CC(=O)NCCCC[C@@H]1NC(=O)[C@@H]2C[C@H](C(=O)NCCCCCN)[C@H](c3cccc(OCCO)c3)N2C1=O, the composite z-score [1] was 0.872, the z-score [2] was -3.85 (inactive) and the z-score [3] was -0.31 (inactive). For the same molecule, the z-score [4] was -0.858 (inactive), the composite z-score [5] was 1.66 and the z-score [6] was 1.36 (inactive). For the same molecule, the composite z-score [7] was 0.534, the composite z-score [8] was 1.42 and the composite z-score [9] was 1.09. It also gave a composite z-score [10] of 0.101.

With CCOC(=O)C=Cc1cccc(C)c1O the composite z-score [1] was 0.23, the z-score [2] was -19.8 (active) and the z-score [3] was -11.5 (active). For the same molecule, the z-score [4] was -2.54 (inactive), the composite z-score [5] was 0.236 and the z-score [6] was 0.666 (inactive). The composite z-score [7] was -0.166, the composite z-score [8] was -0.452 and the composite z-score [9] was -0.0138. The composite z-score [10] was -0.099.

For CCCCCN1CC=CC23O[C@@H]4/C=C\CCCOC(=O)C4[C@H]2C(=O)N(C(C)CO)[C@@H]3C1=O (stereo not given in full), the composite z-score [1] was 1.14, the z-score [2] was -0.145 (inactive) and the z-score [3] was -1.52 (inactive). The z-score [4] was -0.744 (inactive), the composite z-score [5] was 1.86 and the z-score [6] was 0.815 (inactive). For the same molecule, the composite z-score [7] was -0.125, the composite z-score [8] was -1.33 and the composite z-score [9] was -0.365. The composite z-score [10] was -0.213.

With COc1ccc(C#Cc2ccc3c(c2)[C@]2(C(=O)N3)[C@H](c3ccc(OCCO)cc3)N3[C@H](c4ccccc4)[C@H](c4ccccc4)OC(=O)[C@H]3[C@@H]2C(=O)NC[C@H](O)c2ccccc2)cc1 the composite z-score [1] was 1.57, the z-score [2] was 4.38 (inactive) and the z-score [3] was 2.39 (inactive). The z-score [4] was 4.82 (inactive), the composite z-score [5] was 3.08 and the z-score [6] was 1.16 (inactive). It also gave a composite z-score [7] of -0.0977, a composite z-score [8] of 0.447 and a composite z-score [9] of 1.08. For the same molecule, the composite z-score [10] was -0.0152.

With C[C@@H]1NC(=O)[C@@H](Cc2ccccc2)NC(=O)[C@@]23C(=O)N[C@@H](Cc4ccccc4)C2[C@H](C)[C@@]2(C)O[C@H]2C3/C=C/C/C=C\CNC1=O (stereo not given in full) the composite z-score [1] was -1.06, the z-score [2] was 0.378 (inactive) and the z-score [3] was 0.573 (inactive). For the same molecule, the z-score [4] was 0.783 (inactive), the composite z-score [5] was 2.84 and the z-score [6] was -1.02 (inactive). The composite z-score [7] was -0.218, the composite z-score [8] was 0.972 and the composite z-score [9] was 0.354. For the same molecule, the composite z-score [10] was -0.168.

For O=C1OCCC=C[C@H]2OC34C=CCN(Cn5nnc6ccccc65)C(=O)[C@H]3N(CCCO)C(=O)[C@@H]4C12 (stereo not given in full), the composite z-score [1] was -1.72, the z-score [2] was 0.0799 (inactive) and the z-score [3] was -0.973 (inactive). For the same molecule, the z-score [4] was -0.342 (inactive), the composite z-score [5] was -1.7 and the z-score [6] was 1.81 (inactive). For the same molecule, the composite z-score [7] was -0.209, the composite z-score [8] was -0.677 and the composite z-score [9] was -0.99. It also gave a composite z-score [10] of -0.264.

In the case of CCCC[C@@H](O)C1=C(COC)C[C@H]2C(=O)N(Cc3ccccc3)C(=O)[C@H]2[C@H]1CO, the composite z-score [1] is reported as 0.831, the z-score [2] is reported as 0.332 (inactive) and the z-score [3] is reported as -0.677 (inactive). The z-score [4] was 0.719 (inactive), the composite z-score [5] was 0.113 and the z-score [6] was 0.649 (inactive). The composite z-score [7] was -0.241, the composite z-score [8] was 1.18 and the composite z-score [9] was 0.788. For the same molecule, the composite z-score [10] was -0.113.

In the case of C=CCC(OC(C)=O)[C@@H]1[C@@H](N(Cc2cccc3ccccc23)C(=O)Cc2ccc(OC)cc2)c2cc(OCCCO)ccc2N1C(=O)c1ccc(-c2ccccc2)cc1 (stereo not given in full), the composite z-score [1] is reported as 0.328, the z-score [2] is reported as 0.0338 (inactive) and the z-score [3] is reported as 0.402 (inactive). For the same molecule, the z-score [4] was -0.962 (inactive), the composite z-score [5] was 1.1 and the z-score [6] was -0.373 (inactive). For the same molecule, the composite z-score [7] was -0.206, the composite z-score [8] was -0.424 and the composite z-score [9] was 0.0523. The composite z-score [10] was -0.19.

For CCCNC(=O)[C@@]1(C)c2ccccc2C(=O)N(c2ccc(C)cn2)[C@H]1c1ccc(CO)cc1, the composite z-score [1] was -0.266, the z-score [2] was -0.788 (inactive) and the z-score [3] was -0.164 (inactive). For the same molecule, the z-score [4] was -0.145 (inactive), the composite z-score [5] was 3.4 and the z-score [6] was -0.618 (inactive). It also gave a composite z-score [7] of -0.0352, a composite z-score [8] of 0.146 and a composite z-score [9] of -0.0421. It also gave a composite z-score [10] of -0.0828.

With COC(=O)C1=CC(CCCO)=CC(c2ccc(CN3CCCC3)cc2)N(Cc2cccc(OC(F)(F)F)c2)C=C1C(=O)OC (stereo not given) the composite z-score [1] was 1.44, the z-score [2] was -1.22 (inactive) and the z-score [3] was -9.89 (active). For the same molecule, the z-score [4] was -1.11 (inactive), the composite z-score [5] was 3.31 and the z-score [6] was -2.59 (inactive). The composite z-score [7] was 0.373, the composite z-score [8] was -0.116 and the composite z-score [9] was 0.888. For the same molecule, the composite z-score [10] was -0.0418.

For COC(=O)[C@@]1(Cc2ccc(OC)cc2)[C@H]2c3cc(C(=O)N(C)C)n(Cc4ccc(OC(F)(F)F)cc4)c3C[C@H]2CN1C(=O)c1ccccc1, the composite z-score [1] was -0.708, the z-score [2] was 0.461 (inactive) and the z-score [3] was 1.08 (inactive). For the same molecule, the z-score [4] was 0.649 (inactive), the composite z-score [5] was 3.39 and the z-score [6] was -1.08 (inactive). The composite z-score [7] was 0.106, the composite z-score [8] was -0.588 and the composite z-score [9] was -0.354. It also gave a composite z-score [10] of 0.0139.

For COC(=O)c1c(CC[C@@H](CO)NC(=O)N2CCC[C@H]2Cn2cc(C3(O)CCCCC3)nn2)oc(C(C)=O)c1C(=O)OC, the composite z-score [1] was 1.53, the z-score [2] was 0.752 (inactive) and the z-score [3] was -0.154 (inactive). The z-score [4] was -1.28 (inactive), the composite z-score [5] was 3.4 and the z-score [6] was -0.889 (inactive). The composite z-score [7] was -0.124, the composite z-score [8] was 0.872 and the composite z-score [9] was 0.916. The composite z-score [10] was -0.0097.

For O=C(O)[C@@H]1[C@@H]2C(=O)N(c3ccccc3)C(=O)[C@@H]2C[C@@H]1Sc1ccccc1, the composite z-score [1] was -1.41, the z-score [2] was 0.752 (inactive) and the z-score [3] was 1.68 (inactive). The z-score [4] was 1.53 (inactive), the composite z-score [5] was 0.758 and the z-score [6] was -0.686 (inactive). It also gave a composite z-score [7] of 0.251, a composite z-score [8] of -1.71 and a composite z-score [9] of -1.56. It also gave a composite z-score [10] of 0.196.
